WT yeast gro inh: growth inhibition of WT yeast, mitochondrial fusion screen; mitochondrial fusion phenotypic screen, WT strain; inhibition, % at 10 µM; 190,000 compounds, 2.1% hits; AID 1362; in the data active = inhibition above about 58%; tested in S. cerevisiae
Lmaj promast: reduces viability of Leishmania major promastigotes; resazurin fluorescence viability; inhibition, % at 10 µM; 200,000 compounds, 9% hits; AID 1063; in the data active = inhibition above about 50%;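 note: promastigotes grown with compound for 44 hours at 28 °C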
ROMK mod: modulators of human ROMK potassium channel; Tet-inducible ROMK, thallium flux fluorescence; actives lie on both sides; 130,000 compounds, 2% hits; AID 1918; P48048; B-score at 10 µM;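 active = signal ratio slope over the read window, or its plate-corrected B-score, at least 3 SD from the plate mean, either direction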;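 note: B-score of the F/F0 ratio slope over 7 to 12 s after thallium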
Target sequence (P48048 whole entry, looked up): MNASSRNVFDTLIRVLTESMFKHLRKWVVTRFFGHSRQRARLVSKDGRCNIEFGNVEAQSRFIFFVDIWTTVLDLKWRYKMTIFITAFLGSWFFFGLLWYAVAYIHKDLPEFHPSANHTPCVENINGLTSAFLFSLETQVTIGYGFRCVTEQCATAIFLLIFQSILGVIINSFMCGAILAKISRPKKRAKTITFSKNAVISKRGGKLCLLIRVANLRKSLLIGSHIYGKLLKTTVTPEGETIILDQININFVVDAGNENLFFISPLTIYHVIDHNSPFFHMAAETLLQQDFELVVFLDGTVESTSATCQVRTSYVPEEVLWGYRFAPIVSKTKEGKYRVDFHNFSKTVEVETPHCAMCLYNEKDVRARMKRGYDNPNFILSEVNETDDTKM
Cl transport mod: modulators of human KCC2 chloride dependent transport; Q9H2X9; B-score of Tl+ flux slope (higher = more flux/activation; lower = inhibition) at 10 µM; AID 1456; 190,000 compounds, 2.2% hits; KCC2 cells, thallium flux FluoZin-2 fluorescence;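 active = thallium flux slope and its plate-corrected score both differing from the plate sample mean at a set confidence after two filtering rounds, in either direction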;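 note: slope of fluorescence scaled to starting intensity during 10 to 20 s after thallium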
INS promoter inh: TRM-6 insulin promoter activity inhibition; TRM-6 cells (human fetal islet line), insulin promoter-eGFP reporter, imaging; reporter expression induced with tamoxifen; inhibition, % at 2 µM; 130,000 compounds, 0.9% hits;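 active = inhibition above the mean plus 3 SD, with well images judged a real hit on visual review, cut at about 60% in these data, passing the limit was not always enough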
Ins promoter up: MIN6 insulin promoter up-regulation; z-score at 5 µM; 190,000 compounds, 0.3% hits; MIN6 insulin promoter-GFP reporter, high-content imaging; active compounds read high;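 active = z-score above 3 at 5 µM with at least 500 cells counted in the well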
Numbers without * were called inactive; x = not tested or not shown. An excerpt weighted towards active compounds, which were near 12% of everything screened.

SMILES | WT yeast gro inh | Lmaj promast | ROMK mod | Cl transport mod | INS promoter inh | Ins promoter up
CC(=O)Nc1cccc(/C(C)=N/NC(=O)c2cccc(S(=O)(=O)N3CCOCC3)c2)c1 | 19 | -5 | -0.35 | -0.41 | x | -0.21
O=C1C2C3C=CC(CO)(O3)C2C(=O)N1c1ccccc1-c1ccccc1 (stereo not drawn) | 69* | -5 | x | 0.15 | x | 0.89
CSc1nc(C)cc(OCC(=O)N2CCOCC2)n1 | -4 | -5 | 0.68 | 0.17 | -32 | 0.51
COC(=O)c1cnc2c(c(C)nn2C)c1OC | x | x | x | -0.14 | x | -0.2
COc1ccccc1NC(=S)N(CCN1CCCCCC1)Cc1cccs1 | 2 | 57* | -0.86 | 0.54 | -13 | -1.1
CCCOc1ccc(N2C(=O)CC(N(Cc3ccc(OC)cc3)C(=S)Nc3ccccc3)C2=O)cc1 (stereo not drawn) | 29 | 69* | 0.15 | 0.094 | x | 0.36
CCCCOC(=O)/C=C/c1c(C)[nH]c(=O)[nH]c1=O | 9 | 52* | x | 0.069 | 21 | -0.4
Cc1ccc(Nc2nnc(SCC(=O)Nc3ncc(S(=O)(=O)c4ccc([N+](=O)[O-])cc4)s3)s2)cc1 | -10 | 55* | 0.87 | 0.15 | -4 | -0.19
CC(C)C(=O)Nc1ncc(Cc2ccccc2Cl)s1 | -2 | -2 | 0.94 | 0.078 | 40 | -0.72
Cc1ccc(O)c(CO)n1 | x | x | x | x | x | -0.71
CCOc1cc(NC(=S)NCCCN2CCOCC2)c(OCC)cc1NC(=O)c1cccc(F)c1 | -24 | 1 | 0.85 | x | x | -0.29
Cc1nc(Nc2ccc(C(=O)O)cc2)sc1-c1ccccc1 | -1 | 21 | 3.7* | -0.4 | x | -0.34
CCOC(=O)Cn1c(S(=O)(=O)Cc2ccc(F)cc2)nc(-c2ccccc2)c1-c1ccccc1 | x | 10 | x | 0.48 | -36 | x
O=C1NC(=S)S/C1=C\c1coc2ccccc2c1=O | -17 | -8 | -4.6* | x | 23 | -1.1
Cc1cc(C)c(S(=O)(=O)N2CCCOC2CNC(=O)C(=O)NCCC2=CCCCC2)c(C)c1 (stereo not drawn) | 21 | 21 | -0.19 | -1.7 | -23 | -0.06
Cc1ccsc1CNC12CC3CC(CC(C3)C1)C2 | 6 | 3 | -0.28 | -0.61 | -47 | -1.4
Cc1cccc(C2=NC(C(F)(F)F)(C(F)(F)F)c3c(n(-c4ccc(F)cc4)c(=O)[nH]c3=O)N2)c1 | -1 | 74* | 0.15 | 0.68 | 0 | 0.52
CCC1(C)CC2(CCCN(CCC(=O)c3ccccc3)C2)CCO1 (stereo not drawn) | -6 | 69* | -0.021 | -0.036 | x | 1.1
O=c1ccc(NS(=O)(=O)c2ccccc2)cn1Cc1ccc(Cl)c(Cl)c1 | 24 | -6 | x | -0.77 | -60 | 4.3*
COc1ccc(/C=C2\CCc3ccccc3C2=O)cc1Cn1nc(C)c(Br)c1C | x | 1 | 1 | x | 52 | x
CCCC(c1nnnn1Cc1cccs1)N1CCN(C2CCCC2)CC1 (stereo not drawn) | -19 | -6 | x | 0.96 | x | 0.09
Cc1nnc(SCc2cc(=O)[nH]c(Nc3nc(C)c4ccccc4n3)n2)s1 | x | 84* | x | 1.1 | 5 | x
O=C(N/N=C\c1cc([N+](=O)[O-])ccc1N1CCOCC1)c1ccccn1 | -3 | 3 | -0.33 | 1.9 | x | -0.18
CCOC(=O)c1[nH]c2c(c1-c1ccccc1)C(=O)CC(c1ccc(OC)c(OC)c1)C2 (stereo not drawn) | 9 | 54* | 0.042 | -1.3 | -2 | -0.88
O=C(Cc1ccccc1)NCC(=O)OCC(=O)c1ccccc1Cl | 0 | 93* | -0.02 | 0.014 | x | 1.2
SMILES | WT yeast gro inh | Lmaj promast | ROMK mod | Cl transport mod | INS promoter inh | Ins promoter up
COc1cc(C(=O)ON=C2C(C)=CC(=O)C=C2C)cc(OC)c1OC | -20 | 74* | -1 | x | 5 | 0.61
COC(=O)c1c(NC(=O)CSc2nc3ccccc3c(=O)n2-c2ccccc2)sc(C)c1C | -17 | 99* | 0.017 | 0.17 | 32 | 0.32
COc1ccccc1NC(=O)c1ccc(NC(=O)COC(=O)C2CCCCC2)cc1 | 3 | -3 | x | -0.98 | x | 0.98
COc1ccc(CN2C3CCCC2CC(NC(=O)Nc2cccc(C)c2)C3)cc1 (stereo not drawn) | 1 | 90* | x | -0.75 | 10 | -0.78
COc1cccc(C(=O)NNC(=O)c2ccccc2-n2cccc2)c1 | 1 | -2 | 1.2 | 0.62 | x | 0.13
CCOc1ccc(C(=O)Nc2cc(-c3nc4ccccc4[nH]3)ccc2C)cc1[N+](=O)[O-] | 1 | 36 | x | -0.5 | 7 | -0.02
CN(C)NC(=S)NC(=O)C12CC3CC(CC(C3)C1)C2 | 47 | 9 | 1.5 | 0.26 | x | 0.21
COc1ccc(NC(=O)CSc2ccc3ccccc3c2)cc1S(=O)(=O)N1CCCCC1 | 43 | 19 | 0.011 | 0.73 | 19 | 0.08
Cc1ccc(S(=O)(=O)/N=C2/C=C(Sc3ncn[nH]3)C(=O)c3ccccc32)cc1 | 45 | 100* | x | -0.95 | -210 | 1.4
COc1ccc(NS(=O)(=O)c2cc(NC(=O)c3ccco3)ccc2N2CCCC2)cc1 | 22 | 82* | x | -0.17 | x | -1.4
CCN(CC)C(=O)c1sc2c(c1C)c(=O)n(-c1ccc(C)c(C)c1)c(=O)n2CC(=O)NCC1CCCO1 (stereo not drawn) | -1 | 17 | -0.29 | 0.92 | 83* | 0.1
CS/C(=N\N(C)C(N)=O)c1ccccc1 | 21 | 69* | x | 2 | 10 | -0.06
COc1ccc(CCn2nnnc2C(CC(C)C)N2CCN(c3ncccn3)CC2)cc1OC (stereo not drawn) | 66* | 0 | -0.41 | x | 7 | 0.05
O=C(COC(=O)C1CCCN1C(=O)c1cccs1)Nc1ccc2c(c1)OCO2 (stereo not drawn) | 8 | -4 | -0.68 | x | -47 | 0.27
COc1ccc(CCNC(=O)CN(C2CCCCC2)S(C)(=O)=O)cc1 | 18 | -5 | x | 0.11 | 46 | 0.94
Cc1cccc(OCCNC(=O)c2ncn[nH]2)c1 | 10 | 5 | x | -0.094 | 40 | 0.07
CCOC(=O)C1=C(c2ccccc2)Nc2ncnn2C1c1ccc(OC)c(OC)c1OC (stereo not drawn) | -13 | 86* | x | 0.73 | -43 | 0.2
Cn1c(NCCO)nc2c(c1=O)C1(CCCCC1)Cc1ccccc1-2 | 18 | 12 | x | -0.7 | x | -0.42
O=[N+]([O-])c1cccc(-c2n[nH]c(=S)n2-c2ccccc2)c1 | x | x | 0.13 | 0.22 | x | 0.23
Clc1ccc(-c2c[n+]3c(n2-c2ccccc2)SCC3)cc1 | 11 | 97* | 0.44 | 1 | x | -1.3
C/C(=N\NC(=O)c1c[nH]c2ccccc12)c1ccccn1 | 6 | 100* | 0.033 | 0.15 | x | -2.1
COc1cc(C(C)=O)ccc1OCCN1CCC(Cc2ccccc2)CC1 | 16 | 90* | -0.61 | -0.7 | x | -0.27
CCCN1CN(c2ccccc2)C(=S)N(c2ccccc2)C1 | x | x | x | 0.69 | x | 0.53
CCCCN(CC)S(=O)(=O)c1ccc(C(=O)Nc2nnc(-c3ccccc3Cl)o2)cc1 | 16 | 99* | x | x | x | 0.14
COc1ccc(C(CC(=O)O)NC(=O)c2sc3ccccc3c2Cl)cc1 (stereo not drawn) | -10 | -3 | x | -2.5 | x | 0.49
Cc1ccc(NS(=O)(=O)c2ccc3c(c2)c(=O)n(C)c(=O)n3C)cc1F | -1 | 68* | 1 | x | -41 | -1.3
Cc1cccc(NC(=S)N(Cc2ccc(Cl)cc2)Cc2ccc(C(=O)O)cc2)c1 | -6 | -4 | 0.49 | -0.079 | x | -0.78
CCCn1c(SCC(=O)Nc2ccccc2CC)nnc1C(C)C | 19 | 3 | x | -1.3 | -50 | 0.11
CCOC(=O)c1c(C2CC2)csc1NC(=O)COC(=O)c1cc(OC)c(OC)cc1[N+](=O)[O-] | 2 | 91* | -0.22 | -0.086 | 49 | -1.3

Bioassay records deposited in PubChem by several laboratories.
